Reference: the supplement of paper PMC9694430

Assays:
Experiment in all cases: thermal shift delta Tm vs DMSO control; higher = stronger stabilization (binding)
Details in all cases: 12.5 µM; protein concentration 2 µM
[1] = test system: LOC_OS01G57100-cb003
In short: (§1)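 Heating from 25°C to 95°C at 0.05°C/s, fluorescence was recorded for 19.5 μl wells of 2 μM E. coli-expressed, purified rice kinase domain in 100 mM potassium phosphate pH 7.5, 150 mM NaCl, 10% glycerol and 5 × SYPRO Orange with compound in DMSO. Boltzmann fits gave melting temperatures for this differential scanning fluorimetry assay. The shift reported is the mean of three replicates against the DMSO-only protein.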

[2] = test system: LOC_OS01G60330-cb001
In short: as §1

[3] = test system: LOC_OS01G60700-cb002
In short: as §1

[4] = test system: LOC_OS01G63280-cb003
In short: as §1

[5] = test system: LOC_OS01G67340-cb003
In short: as §1

[6] = test system: LOC_OS01G70970-cb002
In short: as §1

[7] = test system: LOC_OS02G07810-cb001
In short: as §1

[8] = test system: LOC_OS02G08530-cb003
In short: as §1

[9] = test system: LOC_OS02G14120-cb001
In short: as §1

[10] = test system: LOC_OS02G17970-cb001
In short: as §1

[11] = test system: LOC_OS02G45750-cb003
In short: as §1

[12] = test system: LOC_OS02G54510-cb004
In short: as §1

[13] = test system: LOC_OS03G04050-cb001
In short: as §1

[14] = test system: LOC_OS03G12390-cb001
In short: as §1

[15] = test system: LOC_OS03G27990-cb004
In short: as §1

[16] = test system: LOC_OS03G50450-cb001
In short: as §1

[17] = test system: LOC_OS03G50810-cb003
In short: as §1

[18] = test system: LOC_OS04G35114-cb001
In short: as §1

[19] = test system: T1, LOC_OS04G38480-cb003
T1 sequence (whole entry): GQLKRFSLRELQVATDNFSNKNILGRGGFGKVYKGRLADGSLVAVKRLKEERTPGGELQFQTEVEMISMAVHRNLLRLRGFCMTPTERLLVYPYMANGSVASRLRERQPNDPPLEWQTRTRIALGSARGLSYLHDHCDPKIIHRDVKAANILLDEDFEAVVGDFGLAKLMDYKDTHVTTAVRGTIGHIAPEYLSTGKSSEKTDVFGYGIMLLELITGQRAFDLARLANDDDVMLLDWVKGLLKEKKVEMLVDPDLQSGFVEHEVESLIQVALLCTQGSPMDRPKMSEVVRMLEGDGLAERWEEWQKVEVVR
In short: as §1

[20] = test system: T2, LOC_OS04G41100-cb001
T2 sequence (whole entry): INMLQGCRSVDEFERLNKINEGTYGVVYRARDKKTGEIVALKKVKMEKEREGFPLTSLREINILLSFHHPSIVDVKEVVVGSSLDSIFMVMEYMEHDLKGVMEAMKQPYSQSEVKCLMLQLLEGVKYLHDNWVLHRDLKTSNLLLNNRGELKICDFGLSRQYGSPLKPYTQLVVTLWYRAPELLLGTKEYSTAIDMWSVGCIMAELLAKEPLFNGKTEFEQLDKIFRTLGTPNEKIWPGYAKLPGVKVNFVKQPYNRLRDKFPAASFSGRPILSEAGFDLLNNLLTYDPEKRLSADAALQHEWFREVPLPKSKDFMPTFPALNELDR
In short: as §1
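Also: purified Escherichia coli-expressed rice kinase domain construct.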

Compound	thermal shift delta Tm [1] [°C]	thermal shift delta Tm [2] [°C]	thermal shift delta Tm [3] [°C]	thermal shift delta Tm [4] [°C]	thermal shift delta Tm [5] [°C]	thermal shift delta Tm [6] [°C]	thermal shift delta Tm [7] [°C]	thermal shift delta Tm [8] [°C]	thermal shift delta Tm [9] [°C]	thermal shift delta Tm [10] [°C]	thermal shift delta Tm [11] [°C]	thermal shift delta Tm [12] [°C]	thermal shift delta Tm [13] [°C]	thermal shift delta Tm [14] [°C]	thermal shift delta Tm [15] [°C]	thermal shift delta Tm [16] [°C]	thermal shift delta Tm [17] [°C]	thermal shift delta Tm [18] [°C]	thermal shift delta Tm [19] [°C]	thermal shift delta Tm [20] [°C]
C[C@@H]1COCCN1c1cc(=O)n2c(n1)N(Cc1cncc(Cl)c1)[C@H](C(F)(F)F)CC2	1.19	1.13	1.05	0.61	0.35	0.33	0.77	0.7	0.82	1.7	0.59	0.31	0.37	0.19	0.22	0.04	0.46	0.41	1.55	0.39
O=C1NC(=O)C(c2cnc3ccccn23)=C1c1cn2c3c(cc(F)cc13)CN(C(=O)N1CCCCC1)CC2	1.16	3.68	2.25	0.82	0.19	0.64	1.59	1.8	0.04	2.16	0.77	0	0.57	4.58	0.13	0.64	0.95	1.35	1.47	1.44
CNc1nc(Nc2cn(C(C)(C)C#N)nc2C)ncc1C(F)(F)F	1.92	1.38	1.27	0.69	0.49	0.2	0.4	0.86	0.65	1.09	0.99	0.1	0.32	0.28	0.39	0.78	0.62	1.36	1.34	0.22
c1cn2cc(-c3ccc4cn[nH]c4c3)nc(Nc3ccc(N4CCOCC4)cc3)c2n1 [Entospletinib (GS-9973)]	2.14	7.21	1.39	2	2.82	1.17	-0.11	3.77	8.09	0.54	0.66	1.02	0.92	3.99	1.72	4.22	2.13	2.13	2.56	1.01
O=c1sn(-c2cccc3ccccc23)c(=O)n1Cc1ccccc1 [Tideglusib]	1.25	0.51	1.08	0.25	0.24	-0.22	0.81	0.5	-0.01	1.3	0	0.35	0.13	-1.57	0.89	0.32	-0.5	2.38	0.78	0.34
O=C(NOC[C@H](O)CO)c1ccc(F)c(F)c1Nc1ccc(I)cc1F	0.81	1.22	1.23	0.57	0.04	0.46	1.39	1.15	1.04	0.52	0.77	0.16	0.43	0.47	0.21	0.26	0.28	-0.05	0.76	0.78
Cc1ncc(CCCN(C)C)cc1Nc1ncc2c(n1)-c1ccc(C(F)(F)F)cc1NC(=S)C2	1.69	0.92	1.39	0.8	0.49	0.65	0.56	1.89	0.46	1.61	1.25	0.09	0.4	3.03	0.91	0.13	0.62	0.02	0.51	0.47
CC(C)(C)NS(=O)(=O)c1cncc(-c2cc(F)c3nc(N)nn3c2)c1	1.55	0.87	1.82	0.83	0.93	0.9	1.06	0.86	-0.33	2.29	0.74	0.24	0.64	0.19	0.94	0.53	0.4	0.87	0.98	0.29
CN(C)Cc1cccc(N=C(c2ccccc2)c2c(O)[nH]c3cc(C(=O)N(C)C)ccc23)c1	0.86	0.56	0.46	0.74	0.8	0.24	1.05	0.71	1.17	1.25	4.33	0.4	0.44	0.66	1.19	0.55	2.45	5.85	0.55	0.45
COc1cc2nccc(Oc3ccc(NC(=O)C4(C(=O)Nc5ccc(F)cc5)CC4)cc3)c2cc1OC	1.05	2.17	1.12	1.29	0.96	1.37	1.4	1.21	5.23	0.76	1.97	1.19	0.5	0.4	0.27	0.3	0.76	1.45	2.61	0.93
CNC(=O)c1cc(COc2nnc(Nc3ccc(Cl)cc3)c3ccoc23)ccn1 [Telatinib]	1.9	0.6	0.35	0.76	0.82	0.19	0.85	0.69	-0.19	1.35	0.27	0.15	0.24	-0.25	0.21	0.19	0.38	0.7	1.95	1.53
CC(=O)Nc1cccc(-n2c(=O)n(C3CC3)c(=O)c3c(Nc4ccc(I)cc4F)n(C)c(=O)c(C)c32)c1	1.39	0.69	0.72	0.03	-0.14	0.12	0.36	1.99	0.02	-0.07	0.35	-0.04	0.2	-0.13	0.22	0.62	0.43	0.56	0.86	0.62
CNC(=O)c1cc(Oc2ccc(NC(=O)Nc3ccc(Cl)c(C(F)(F)F)c3)cc2)ccn1 [Sorafenib]	3.62	3.63	0.58	9.12	1.48	1.77	1.92	1.8	2.47	2.3	4.5	1.47	0.48	1.7	0.3	1.22	1.02	1.71	3.55	0.99
